Among all 96,000 compounds or so, about 100 (0.1%) were called active. Many of the other results were omitted from the sample, so actives are more common in it than they were. Results with a measured potency or affinity are listed apart. Values without a mark were called inactive.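 How the source made its calls: active means displacement above 50% at 20 µM plus a fluorescence interference ratio under 1.5; inactive means the rest.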
The compounds below were run against Bcl-2-like protein 10 (Homo sapiens) (UniProt Q9HD36) (assay: displacers of TR3 peptide from Bcl-B, primary screen, selectivity assay for Bfl-1 inhibitor project, biochemical, fluorescence polarization, FITC-TR3 peptide (AID 748;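 further: plate controls were wells without compound for no effect and wells lacking Bcl-B protein for full effect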)). Settings: FP displacement of FITC-TR3 peptide from Bcl-B; at 20 µM; hits give high values.

Point of comparison: Cc1ccc2cccc(SCC(=O)N3CCOCC3)c2n1, displacement 1.9%. Against it:
- C=CCn1c(SCc2cc(=O)n3ccsc3n2)nc2scc(C3CC3)c2c1=O — lower, -10.9%
- C=CCn1c(=O)c2ccccc2n2c(SCc3cc(=O)n4ccsc4n3)nnc12 — higher, 6.2%
- CCCNC(=O)c1c(N)n(-c2ccc3c(c2)OCO3)c2nc3ccccc3nc12 — higher, 8.6%
- Cn1c(N2CCN(C(=O)NCc3ccccc3)CC2)nc2ccccc21 — higher, 6.9%
- COc1cccc(NC(=O)c2cnsn2)c1 — higher, 6.3%
- Cc1cc(-c2csc(N)n2)c(C)n1CCC(C)C — the same, 1.9%
- CCCn1c(C)cc(-c2csc(N)n2)c1C — higher, 10.4%
- c1csc(Cn2c(-c3cccs3)nc3ccccc32)c1 — lower, -27.7%
- CC(=O)Nc1ccc(S(=O)(=O)n2nc(-c3ccc(C)cc3)nc2N)cc1 — lower, -2.3%
- O=[N+]([O-])c1ccc(Cl)c(-c2ccc(/C=N/c3c(-c4ccco4)nc4ccccn34)o2)c1 — higher, 31.7%
- O=[N+]([O-])c1ccc(-c2ccc(/C=N/c3c(-c4ccco4)nc4ccccn34)o2)cc1 — higher, 7.3%
- COCCn1c(=S)[nH]c2cc(OC)c(OC)cc2c1=O — higher, 3%
- COc1cc2c(cc1OC)CN(C(C)C(=O)Nc1ccc(NC(C)=O)cc1)CC2 (stereo unspecified) — higher, 2.9%
- CCn1c(SCC(=O)N2CCOCC2)nc2sc3c(c2c1=O)CCCC3 — higher, 4%
- COC(=O)CSc1nc2sc3c(c2c(=O)n1C1CCCCC1)CCN(C)C3 — lower, -62.9%
- CCn1c(SCC(=O)OC)nc2sc3c(c2c1=O)CCC3 — higher, 46.6%
- COC(=O)CSc1nc2sc3c(c2c(=O)n1-c1ccccc1)CCN(C)C3 — higher, 4.6%
- CCn1c(NN)nc2sc3c(c2c1=O)CCC3 — lower, -124%
- CCn1c(SCC(N)=O)nc2sc3c(c2c1=O)CCCC3 — lower, 1.5%
- O=C1CC(C(=O)O)S/C(=N\NC(=O)c2ccccc2)N1 (stereo unspecified) — lower, 0%
- CC(C)n1c(SCCCc2ccccc2)nc2c1c(=O)[nH]c(=O)n2C — lower, -3.8%
- COc1ccccc1NC(=O)Cc1noc(CSc2cccc[n+]2[O-])n1 — lower, -8.6%
- CC(C)(C)c1nnc2sc(SCCN3C(=O)c4ccccc4C3=O)nn2c1=O — higher, 2.7%
- COc1ccc(Cl)cc1N1C(=O)[C@@H]2C(c3cccc(OC)c3OC)=NO[C@@H]2C1=O — higher, 8.5%
- COc1ccc(OC)c(C2=NO[C@@H]3C(=O)N(c4cc(Cl)ccc4OC)C(=O)[C@H]23)c1 — higher, 6%
- O=c1oc2c3c4c(cc2c2c1CCC2)OCCN4CCC3 — higher, 49.8%
- CC(C)c1cc(=O)oc2c3c4c(cc12)CCCN4CCC3 — higher, 59.5%
- CCNC(=O)CN1c2cccc3cccc(c23)S1(=O)=O — lower, -6.3%
- CCOC(=O)c1cc(CC)sc1NC(=O)CCC(=O)O — lower, 1.7%
- O=C1NC(c2ccco2)Nc2ccccc21 (stereo unspecified) — lower, -1.7%
- Brc1ccc(C2Nc3cccc4cccc(c34)N2)o1 — higher, 17.6%
- COC(=O)c1ccc(Oc2c(C(F)(F)F)oc3c(CN4CCN(C)CC4)c(O)ccc3c2=O)cc1 — higher, 4.9%
- CCOC(=O)N1CCC(NC(=O)C2CCCN(C(=O)N3CCOc4ccccc43)C2)CC1 (stereo unspecified) — higher, 3.1%
- O=C(O)c1cn[nH]c1-n1cnnn1 — lower, 0.2%
- Cc1cccc(OCC(=O)Nc2ccc(N3CCN(S(C)(=O)=O)CC3)cc2)c1C — lower, -12.3%
- CCOc1ccc(C(=O)Nc2ccc(N3CCCC3)cc2)cc1 — higher, 35.5%
- Cc1cccc(OCCCC(=O)Nc2ccc(N3CCCCC3)cc2)c1C — lower, -5.7%
- Cc1cc(C)cc(OCC(=O)Nc2ccc(N3CCCC3)cc2)c1 — higher, 17.3%
- CCCCOc1ccc(C(=O)Nc2ccc(N3CCN(C)CC3)cc2)cc1 — lower, -3.7%
- CC(C)Oc1ccc(C(=O)Nc2ccc(N3CCCC3)cc2)cc1 — lower, 0%
- CCCC(=O)N1CCN(c2ccc(NC(=O)c3ccc(OCC)c([N+](=O)[O-])c3)cc2)CC1 — lower, -1.6%
- Cc1ccc(OCC(=O)Nc2ccc(N3CCOCC3)cc2)cc1 — higher, 4.4%
- CCOc1cc(N2CCOCC2)c(OCC)cc1NC(=O)CN1C(=O)NC2(CCc3ccccc32)C1=O (stereo unspecified) — lower, -7.8%
- CCn1c(SCC(=O)Nc2ccc(S(N)(=O)=O)cc2)nnc1-c1ccccc1OC — lower, -8.3%
- CCCn1c(=O)c2c(c3ccccc31)OC(C)C(=O)N2 (stereo unspecified) — higher, 4.5%
- O=C(N/N=C/C1C(c2ccccc2)C1(Cl)Cl)c1cccc(Br)c1 (stereo unspecified) — lower, -0.4%
- CN(C)S(=O)(=O)c1ccc(C(=O)Nc2nnc(Cc3ccccc3)s2)cc1 — lower, -6.2%
- OC1CCN(c2ncnc3nc[nH]c23)CC1 — higher, 2.2%
- CCOC(=O)Cn1c(=O)oc2cc(S(=O)(=O)N3CCC(N4CCCCC4)CC3)ccc21 — higher, 10%
- Clc1ccc(Cn2ncc3c(NCCN4CCOCC4)ncnc32)cc1 — lower, -10.2%
- O=C1CCCN1c1ccc(Br)cc1 — lower, -0.3%
- Cc1c(N2C(=O)c3ccccc3C2=O)c(=O)n(-c2ccccc2)n1C — higher, 3.3%
- Cc1c(N2C(=O)c3cccc4cccc(c34)C2=O)c(=O)n(-c2ccccc2)n1C — lower, -13.8%
- Cc1ccsc1/C=N/n1cnc2sc(C)c(C)c2c1=O — lower, -9.7%
- CC(=O)N1CCN(S(=O)(=O)c2ccc(S(=O)(=O)NC3CC3)cc2)CC1 — lower, -5.1%
- CC(C)(C)C(=O)Nc1nc(C2CCCN2S(=O)(=O)c2ccc(Cl)cc2)cs1 (stereo unspecified) — lower, -7.5%
- Cc1ccc(S(=O)(=O)N2CCN(C3CCN(Cc4ccccc4)CC3)CC2)cc1 — higher, 6.6%
- CC(C)(C)NC(=O)c1sccc1C(=O)O — lower, -1.7%
- Cc1cc(C(=O)O)c(C)n1-c1ccccc1 — lower, -1%
- Cc1ccc(-c2csc(N3N=C(c4ccccc4)/C(=C\c4ccc(N(C)C)cc4)C3=O)n2)cc1 — lower, -1.8%
- CCOc1cc(/C=C2\SC(=S)N(Nc3ccccc3)C2=O)ccc1O — lower, -87.6%
- COc1cc(C2N(c3ccccn3)C(=O)C3CCCN32)cc(OC)c1OC (stereo unspecified) — higher, 6.8%
- Cc1ccc(Cl)c(OCC(=O)Nc2ccc3c(c2)OCCO3)c1 — lower, 1.3%
- O=C(O)CN(c1ccc(F)cc1)S(=O)(=O)c1ccc2c(c1)OCCO2 — lower, -1.7%
- CC(C)CN(C(=O)COC(=O)c1cc2ccccc2oc1=O)C1CCS(=O)(=O)C1 (stereo unspecified) — lower, -8.2%
- CC(C)CN(C(=O)COC(=O)c1ccc2c(c1)NC(=O)CS2)C1CCS(=O)(=O)C1 (stereo unspecified) — higher, 8.5%
- O=C(CCc1nc2ccccc2s1)OCC(=O)N1CCN(C(=O)c2ccco2)CC1 — lower, -8%
- Cn1c(=O)c2c3c(sc2n2c(SCc4ccc5c(c4)OCO5)nnc12)COC(C)(C)C3 — lower, -8.4%
- O=C(Nc1ccc(F)cc1F)c1cc2ncc(Br)cn2n1 — lower, -2.9%
- COC(=O)c1ccccc1NC(=O)c1cc2ncc(Br)cn2n1 — lower, 1.3%
- Cc1ccc(Cc2cnc(NC(=O)C3CCCO3)s2)cc1 (stereo unspecified) — lower, 0.1%
- COc1ccc2c3c(cccc13)N(C)N=C2C — higher, 20.3%
- COc1ccc(C(C)=O)c2c(O)cccc12 — lower, -7%
- CCC(C)(C)n1nnnc1C(c1ccc2ncccc2c1)N1CCN(c2nc3ccccc3s2)CC1 (stereo unspecified) — lower, -13.1%
- COc1ccc(-c2c(C)nn(-c3ccccc3)c2N)cc1 — lower, -8%
- CCOc1cc(C(=O)Nc2ccon2)cc(OCC)c1OCC — lower, -15.8%
- Cc1ccc(S(=O)(=O)NC(=O)c2cc(C)n(CCCN3CCOCC3)c2C)cc1 — higher, 8.5%
- Cc1cc(=S)cc(C)n1CCCn1ccnc1 — lower, -6.1%
- Cc1ccccc1C1CC(=O)NC2=C1C(=O)CCC2 (stereo unspecified) — lower, -1.2%
- CCCn1c(SCC(=O)NCCc2ccc(OC)c(OC)c2)nc2c1c(=O)n(C)c(=O)n2C — lower, -14.2%
- Cc1cc(C)cc(OCC(=O)OCC(=O)Nc2ccc(Cl)cn2)c1 — lower, -13.6%
- O=C(COC(=O)CCOc1ccccc1)Nc1ccc(Cl)cn1 — higher, 16%
- CCOC(=O)C1=C(O)/C(=C/N(C)C)N=C1C — lower, -3.9%
- CCOC(=O)c1sc(/N=C/N(C)C)c(C(=O)OCC)c1C — lower, -16.8%
- CCOC(=O)C(Cc1ccccc1)NC(=O)Cn1nnc(-c2ccc(SC)cc2)n1 (stereo unspecified) — lower, -16.2%
- CCCOP(=O)(OCCC)C(Nc1ccc(C(C)C)cc1)c1ccc([N+](=O)[O-])cc1 (stereo unspecified) — higher, 13.7%
- Cc1c(NS(=O)(=O)c2cccc(C(=O)NCc3ccccc3)c2)c(=O)n(-c2ccccc2)n1C — lower, 0.4%
- CCOC(=O)c1ccc(NC2OC(=O)c3ccccc32)cc1 (stereo unspecified) — lower, -4.1%
- CCOC(=O)c1ccc(NC(=O)C(C)N2C(=O)c3ccccc3C2=O)cc1 (stereo unspecified) — higher, 14.6%
- Cc1ccc(CC(=O)OCCNC(=O)c2cccnc2)cc1 — lower, 1.8%
- O=c1c2cc(N3CCOCC3)ccc2[nH]c(=S)n1CCCN1CCCCC1 — higher, 10.5%
- O=c1c2cc(N3CCOCC3)ccc2[nH]c(=S)n1CCCN1CCCC1 — higher, 13.1%
- CN(C)c1ccc(C2N(c3ccc(F)cc3)C(=O)C3CCCN32)cc1 (stereo unspecified) — lower, -12.2%

In the case of Cc1c(N2C(=O)c3ccc4c5c(ccc(c35)C2=O)CC4)c(=O)n(-c2ccccc2)n1C, the displacement is reported as 112% (active).
For CCC1=NNc2cccc3c(OC)ccc1c23, the displacement was 83.6% (active).

— PubChem BioAssay AID748 (Sanford-Burnham Center for Chemical Genomics, 2007)
